This is an account of results in publication PMC11006913.

Holding throughout (experiment): PBM; 200 nM protein, PBS
Settings in all cases: dsDNA, one strand shown

Test [1] addresses HOXC9 (Homo sapiens, UniProt P31274 178-260, K195R).
Test [2] deals with HOXC9 (Homo sapiens, UniProt P31274 178-260).
Test [3] concerns the target HOXC9 (Homo sapiens, UniProt P31274 178-260, R193K).
Test [4] addresses HOXC9 (Homo sapiens, UniProt P31274 178-260, R222W).
For test [5], the target named is PROP1 (Homo sapiens, UniProt O75360 56-141).
The target of test [6] is PROP1 (Homo sapiens, UniProt O75360 56-141, R99H).
Test [7] addresses PROP1 (Homo sapiens, UniProt O75360 56-141, F88S).

Chain of HOXC9 (Homo sapiens, UniProt P31274 178-260) (P31274 178-260): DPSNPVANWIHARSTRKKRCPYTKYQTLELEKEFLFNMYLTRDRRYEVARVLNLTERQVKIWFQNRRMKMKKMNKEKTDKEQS
Chain of HOXC9 (Homo sapiens, UniProt P31274 178-260, K195R) (P31274 178-260 K195R): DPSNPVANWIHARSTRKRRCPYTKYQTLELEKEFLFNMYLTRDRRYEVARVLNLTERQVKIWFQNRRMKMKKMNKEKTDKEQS
Chain of HOXC9 (Homo sapiens, UniProt P31274 178-260, R193K) (P31274 178-260 R193K): as the sequence (P31274 178-260) above, with R16K counted along it
Chain of HOXC9 (Homo sapiens, UniProt P31274 178-260, R222W) (P31274 178-260 R222W): as the sequence (P31274 178-260) above, with R45W counted along it
Chain of PROP1 (Homo sapiens, UniProt O75360 56-141, F88S) (O75360 56-141 F88S): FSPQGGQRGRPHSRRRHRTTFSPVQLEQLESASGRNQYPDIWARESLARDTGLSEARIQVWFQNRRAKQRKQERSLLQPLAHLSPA
Chain of PROP1 (Homo sapiens, UniProt O75360 56-141) (O75360 56-141): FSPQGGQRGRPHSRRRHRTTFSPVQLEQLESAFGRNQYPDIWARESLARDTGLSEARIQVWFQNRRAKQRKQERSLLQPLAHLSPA
Chain of PROP1 (Homo sapiens, UniProt O75360 56-141, R99H) (O75360 56-141 R99H): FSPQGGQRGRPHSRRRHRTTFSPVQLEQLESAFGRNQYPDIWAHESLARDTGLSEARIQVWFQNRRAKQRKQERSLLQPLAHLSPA

With GCCCCAGC, the binding signal is 9.66 upbm affinity estimate (log intensity, higher = more binding, comparable within an allelic series) with HOXC9 [1]; 9.84 upbm affinity estimate (log intensity, higher = more binding, comparable within an allelic series) with HOXC9 [2]; 9.62 upbm affinity estimate (log intensity, higher = more binding, comparable within an allelic series) with HOXC9 [3]; 9.7 upbm affinity estimate (log intensity, higher = more binding, comparable within an allelic series) with HOXC9 [4].

Turning to ACTTTACG, the binding signal in the test with HOXC9 [1] is 11.5 upbm affinity estimate (log intensity, higher = more binding, comparable within an allelic series); with HOXC9 [2], 11.7 upbm affinity estimate (log intensity, higher = more binding, comparable within an allelic series); with HOXC9 [3] it was 11.5 upbm affinity estimate (log intensity, higher = more binding, comparable within an allelic series).

With ATGAACTA, the binding signal is 10.9 upbm affinity estimate (log intensity, higher = more binding, comparable within an allelic series) in the test with HOXC9 [1]; 10.9 upbm affinity estimate (log intensity, higher = more binding, comparable within an allelic series) with HOXC9 [2]; 10.9 upbm affinity estimate (log intensity, higher = more binding, comparable within an allelic series) in the test with HOXC9 [3].

Take ACTAAATA: the binding signal was 11.6 upbm affinity estimate (log intensity, higher = more binding, comparable within an allelic series) in the test with HOXC9 [1]; 11.5 upbm affinity estimate (log intensity, higher = more binding, comparable within an allelic series) with HOXC9 [2]; 11.6 upbm affinity estimate (log intensity, higher = more binding, comparable within an allelic series) in the test with HOXC9 [3].

Consider AGGCTCCC, for which the binding signal in the test with HOXC9 [1] is 9.39 upbm affinity estimate (log intensity, higher = more binding, comparable within an allelic series); with HOXC9 [2], 9.56 upbm affinity estimate (log intensity, higher = more binding, comparable within an allelic series); with HOXC9 [3], 9.51 upbm affinity estimate (log intensity, higher = more binding, comparable within an allelic series); with HOXC9 [4] it was 9.47 upbm affinity estimate (log intensity, higher = more binding, comparable within an allelic series).

In the case of AGCCCGGC, the binding signal with HOXC9 [1] was 9.63 upbm affinity estimate (log intensity, higher = more binding, comparable within an allelic series); with HOXC9 [2], 9.75 upbm affinity estimate (log intensity, higher = more binding, comparable within an allelic series); with HOXC9 [3], 9.64 upbm affinity estimate (log intensity, higher = more binding, comparable within an allelic series); in the test with HOXC9 [4] it was 9.67 upbm affinity estimate (log intensity, higher = more binding, comparable within an allelic series).

Turning to CGGTCCAG, the binding signal with HOXC9 [1] was 9.64 upbm affinity estimate (log intensity, higher = more binding, comparable within an allelic series); in the test with HOXC9 [2], 9.66 upbm affinity estimate (log intensity, higher = more binding, comparable within an allelic series); with HOXC9 [3], 9.64 upbm affinity estimate (log intensity, higher = more binding, comparable within an allelic series); in the test with HOXC9 [4] it was 9.63 upbm affinity estimate (log intensity, higher = more binding, comparable within an allelic series).

CTGTTATA: the binding signal in the test with HOXC9 [1] is 11.5 upbm affinity estimate (log intensity, higher = more binding, comparable within an allelic series); with HOXC9 [2] it was 11.5 upbm affinity estimate (log intensity, higher = more binding, comparable within an allelic series); in the test with HOXC9 [3] it was 11.5 upbm affinity estimate (log intensity, higher = more binding, comparable within an allelic series).

For AGCCGACC, the binding signal in the test with HOXC9 [1] was 9.56 upbm affinity estimate (log intensity, higher = more binding, comparable within an allelic series); with HOXC9 [2] it was 9.71 upbm affinity estimate (log intensity, higher = more binding, comparable within an allelic series); with HOXC9 [3], 9.61 upbm affinity estimate (log intensity, higher = more binding, comparable within an allelic series); with HOXC9 [4], 9.74 upbm affinity estimate (log intensity, higher = more binding, comparable within an allelic series).

AGGGACCC: the binding signal in the test with HOXC9 [1] is 9.58 upbm affinity estimate (log intensity, higher = more binding, comparable within an allelic series); with HOXC9 [2], 9.44 upbm affinity estimate (log intensity, higher = more binding, comparable within an allelic series); in the test with HOXC9 [3], 9.63 upbm affinity estimate (log intensity, higher = more binding, comparable within an allelic series); with HOXC9 [4], 9.54 upbm affinity estimate (log intensity, higher = more binding, comparable within an allelic series).

On to CACCATTA, for which the binding signal with HOXC9 [1] was 11.9 upbm affinity estimate (log intensity, higher = more binding, comparable within an allelic series); with HOXC9 [2], 11.9 upbm affinity estimate (log intensity, higher = more binding, comparable within an allelic series); in the test with HOXC9 [3], 11.8 upbm affinity estimate (log intensity, higher = more binding, comparable within an allelic series); in the test with HOXC9 [4], 10.6 upbm affinity estimate (log intensity, higher = more binding, comparable within an allelic series).

Take GGGCCCCC: the binding signal is 9.38 upbm affinity estimate (log intensity, higher = more binding, comparable within an allelic series) with HOXC9 [1]; 9.62 upbm affinity estimate (log intensity, higher = more binding, comparable within an allelic series) with HOXC9 [2]; 9.51 upbm affinity estimate (log intensity, higher = more binding, comparable within an allelic series) with HOXC9 [3]; 9.4 upbm affinity estimate (log intensity, higher = more binding, comparable within an allelic series) with HOXC9 [4].

As for CCTCTGGA, the binding signal in the test with HOXC9 [1] is 9.66 upbm affinity estimate (log intensity, higher = more binding, comparable within an allelic series); with HOXC9 [2], 9.58 upbm affinity estimate (log intensity, higher = more binding, comparable within an allelic series); in the test with HOXC9 [3], 9.64 upbm affinity estimate (log intensity, higher = more binding, comparable within an allelic series); in the test with HOXC9 [4] it was 9.74 upbm affinity estimate (log intensity, higher = more binding, comparable within an allelic series).

Consider ATATTGCA, for which the binding signal with HOXC9 [1] was 11.2 upbm affinity estimate (log intensity, higher = more binding, comparable within an allelic series); with HOXC9 [2], 11.2 upbm affinity estimate (log intensity, higher = more binding, comparable within an allelic series); with HOXC9 [3], 11.3 upbm affinity estimate (log intensity, higher = more binding, comparable within an allelic series).

In the case of GAGATAAA, the binding signal in the test with HOXC9 [1] is 11.1 upbm affinity estimate (log intensity, higher = more binding, comparable within an allelic series); with HOXC9 [2] it was 11.1 upbm affinity estimate (log intensity, higher = more binding, comparable within an allelic series); with HOXC9 [3] it was 11.1 upbm affinity estimate (log intensity, higher = more binding, comparable within an allelic series).

ATCTACTA: the binding signal is 11 upbm affinity estimate (log intensity, higher = more binding, comparable within an allelic series) in the test with HOXC9 [1]; 10.7 upbm affinity estimate (log intensity, higher = more binding, comparable within an allelic series) in the test with HOXC9 [2]; 10.8 upbm affinity estimate (log intensity, higher = more binding, comparable within an allelic series) with HOXC9 [3].

CGGTGCCA: the binding signal was 9.43 upbm affinity estimate (log intensity, higher = more binding, comparable within an allelic series) with HOXC9 [1]; 9.52 upbm affinity estimate (log intensity, higher = more binding, comparable within an allelic series) with HOXC9 [2]; 9.49 upbm affinity estimate (log intensity, higher = more binding, comparable within an allelic series) in the test with HOXC9 [3]; 6.41 upbm affinity estimate (log intensity, higher = more binding, comparable within an allelic series) with PROP1 [5]; 6.46 upbm affinity estimate (log intensity, higher = more binding, comparable within an allelic series) with PROP1 [6]; 9.58 upbm affinity estimate (log intensity, higher = more binding, comparable within an allelic series) with HOXC9 [4]. Also, in the test with PROP1 [7], the binding signal was 6.5 upbm affinity estimate (log intensity, higher = more binding, comparable within an allelic series).
